HSF1 inh: HSF1 inhibitors in luciferase reporter cells, primary screen, cell-based, NIH3T3, luminescence; NIH3T3-HGL HSE-luciferase, MG132-induced, luminescence 8 h; hits give low values; activity change, negative = inhibition, % at 7.5 µM (by protocol); 300,000 compounds, 0.77% hits; AID 2098, 2009;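 active = more than half of replicate wells show activity change below -50%, luminescence cut by over half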;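 also: luciferase reports HSF-1 transcriptional activity via heat shock element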
FXN GAA850 act: FXN promoter activators, primary screen, cell-based, luciferase luminescence, HEK293 lucGAA850 | HEK293 lucGAA850 FXN promoter luciferase reporter, 24 h; percent of 10 µM SAHA response | activation, % at 6 µM | 360,000 compounds, 0.56% hits | AID 540364, 2011;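 active = activation above the average of all compounds screened plus 3 SD, cutoff fixed separately per campaign, cut at about 7.5% in these data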
AHR act: AHR activators, primary screen, cell-based, luminescence, luciferase reporter, human; Aryl hydrocarbon receptor (Homo sapiens), P35869; AHR-responsive luciferase reporter cells; activation, % at 5 µM; 320,000 compounds, 2.5% hits; AID 2796, 2010; in the data active = activation above about 47%
Target sequence (P35869 whole entry, looked up): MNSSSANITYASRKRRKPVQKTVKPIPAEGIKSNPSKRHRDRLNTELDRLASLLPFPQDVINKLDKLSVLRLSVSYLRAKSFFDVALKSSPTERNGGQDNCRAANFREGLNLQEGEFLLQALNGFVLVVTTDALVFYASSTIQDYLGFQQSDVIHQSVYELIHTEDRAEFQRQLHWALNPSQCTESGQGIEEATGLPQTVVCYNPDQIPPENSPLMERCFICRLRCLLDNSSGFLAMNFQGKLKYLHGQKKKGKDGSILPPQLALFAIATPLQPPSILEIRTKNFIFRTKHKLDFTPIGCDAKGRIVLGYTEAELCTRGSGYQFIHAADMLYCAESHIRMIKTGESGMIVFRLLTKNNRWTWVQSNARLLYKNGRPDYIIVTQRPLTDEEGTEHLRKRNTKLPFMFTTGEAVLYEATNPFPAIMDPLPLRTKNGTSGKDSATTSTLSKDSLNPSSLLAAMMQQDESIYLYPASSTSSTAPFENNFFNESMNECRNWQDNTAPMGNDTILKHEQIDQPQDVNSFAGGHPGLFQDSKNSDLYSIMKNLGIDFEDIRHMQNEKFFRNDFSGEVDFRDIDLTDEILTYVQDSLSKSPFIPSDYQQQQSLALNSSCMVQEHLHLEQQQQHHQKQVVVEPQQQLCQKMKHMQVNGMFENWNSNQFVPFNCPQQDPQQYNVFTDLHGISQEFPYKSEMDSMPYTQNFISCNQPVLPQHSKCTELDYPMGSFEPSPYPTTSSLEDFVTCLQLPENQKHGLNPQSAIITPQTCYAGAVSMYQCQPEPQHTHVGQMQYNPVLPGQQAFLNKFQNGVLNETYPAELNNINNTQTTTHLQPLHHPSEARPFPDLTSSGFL
HSF-1 act: HSF-1 activators, primary screen, NIH3T3-HGL cells, MG132 stress, luminescence, single point | AID 504408, 2011 | NIH3T3-HGL HSF-1 luciferase reporter, 8 h; 100% = twice DMSO control signal | 300,000 compounds, 1.7% hits | activation, % at 9 µM;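 active = mean replicate activation of at least 50% with a set share of replicates each reaching 50%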
Hits are given with their value. An excerpt weighted towards active compounds, which were near 4.6% of everything screened.

Screening COc1ccc(N=Nc2c(O)[nH]c(=S)[nH]c2=O)cc1 returned HSF1 inh inactive, FXN GAA850 act inactive, AHR act inactive and HSF-1 act inactive.
For C=Cn1ccnc1P(=S)(c1ccc(Cl)cc1)c1nccn1C=C the results were HSF1 inh inactive, FXN GAA850 act inactive, AHR act inactive and HSF-1 act inactive.
For COc1ccc(C[C@H]2NC[C@H](O)[C@H]2OC(C)=O)cc1 the results were HSF1 inh -75, FXN GAA850 act inactive, AHR act inactive and HSF-1 act inactive.
Screening COC(=O)C1=C(C(=O)OC)C2OC1c1cc3ccccc3cc12 returned HSF1 inh 59, FXN GAA850 act inactive and HSF-1 act 59.
O=C(CN1CC(c2ccccc2)CC1=O)NCc1ccc(F)cc1 (stereo not given) was read as HSF1 inh -66, FXN GAA850 act inactive, AHR act inactive and HSF-1 act inactive.
`C[C@]12CCC(=O)C=C1CC[C@@H]1[C@@H]2C(=O)C[C@]2(C)C(=O)CC[C@@H]12` gave HSF1 inh inactive, FXN GAA850 act inactive, AHR act inactive and HSF-1 act inactive.
`Cc1c(C=O)c2ccccc2n1Cc1ccccc1` gave HSF1 inh inactive, FXN GAA850 act inactive, AHR act inactive and HSF-1 act inactive.
`O=c1[nH]c(=S)[nH]c(O)c1N=Nc1ccc2c(c1)OCO2` gave HSF1 inh inactive, FXN GAA850 act inactive, AHR act 75 and HSF-1 act inactive.
For COC(=O)C1=C(c2ccc3ccccc3c2)C[C@@H]2CC[C@H]1N2C the results were FXN GAA850 act inactive and AHR act inactive.
Cc1ccc(N2C(=O)NC(=O)/C(=C/c3cnn(-c4ccc(C)cc4)c3)C2=O)cc1 was read as HSF1 inh -70, FXN GAA850 act inactive, AHR act inactive and HSF-1 act inactive.
O=c1[nH]c(=O)n(Cc2ccccc2)c(O)c1C=NCCN1CCNCC1 was read as HSF1 inh -85, FXN GAA850 act inactive, AHR act inactive and HSF-1 act inactive.
CC(=O)O[C@@H]1/C=C/[C@](C)(O)C[C@@H](C)C/C=C/[C@H]2[C@@H]3O[C@]3(C)[C@@H](C)[C@H]3[C@H](Cc4ccccc4)NC(=O)[C@@]312 was read as HSF1 inh inactive, FXN GAA850 act 18, AHR act inactive and HSF-1 act inactive.
`O=C(Nc1nccs1)c1c(O)c2c(n(Cc3ccco3)c1=O)CCCC2` gave HSF1 inh inactive, FXN GAA850 act inactive, AHR act inactive and HSF-1 act inactive.
CCN(CC)c1ccc(N=Cc2c(O)n(CCC3=CCCCC3)c(=O)[nH]c2=O)cc1 was read as HSF1 inh inactive, FXN GAA850 act inactive, AHR act inactive and HSF-1 act inactive.
Screening O=c1cccc2n1CC1CC2CN(Cc2c(Cl)cccc2Cl)C1 (stereo not given) returned HSF1 inh inactive, FXN GAA850 act inactive, AHR act inactive and HSF-1 act inactive.
For O=c1[nH]c(=S)[nH]c(O)c1N=Nc1ccc2c(c1)OCCO2 the results were HSF1 inh inactive, FXN GAA850 act inactive, AHR act inactive and HSF-1 act 73.
`COC(=O)C1=C(c2ccccc2OCc2ccccc2)C[C@@H]2CC[C@H]1N2C(=O)NCc1ccc(Br)cc1` gave FXN GAA850 act inactive and AHR act inactive.
`COc1cccc(N=Nc2c(O)[nH]c(=S)[nH]c2=O)c1` gave HSF1 inh inactive, FXN GAA850 act inactive, AHR act inactive and HSF-1 act 103.
CC(=O)OC1(c2ccccc2)CCN(C)C2CCCCC21 (stereo not given) was read as HSF1 inh -52, FXN GAA850 act inactive, AHR act inactive and HSF-1 act inactive.
`O=C1NC(=O)N(Cc2ccc(F)cc2)C(=O)/C1=C\C=C\c1ccco1` gave HSF1 inh inactive, FXN GAA850 act inactive, AHR act inactive and HSF-1 act 82.
Screening CC(=O)O[C@@H]1/C=C/[C@](C)(O)C[C@@H](C)C/C=C/[C@H]2[C@H](O)[C@@](C)(O)[C@@H](C)[C@H]3[C@H](Cc4ccccc4)NC(=O)[C@@]312 returned HSF1 inh inactive, FXN GAA850 act inactive, AHR act inactive and HSF-1 act inactive.
O=c1[nH]c(O)c(N=Nc2ccc3c(c2)OCCO3)c(=O)[nH]1 was read as HSF1 inh -62, FXN GAA850 act inactive, AHR act inactive and HSF-1 act inactive.
Screening O=C1NC(=O)N(Cc2ccccc2)C(=O)/C1=C\c1ccco1 returned HSF1 inh inactive, FXN GAA850 act inactive, AHR act inactive and HSF-1 act inactive.

Source: PubChem BioAssay
